# Source: PMC5540273 (PLoS ONE, 2017)
# Values joined by “and” are separate entries in the source; they are usually repeats but may differ in a detail not shown here. Identical values can stand only once. Like-named read-outs stand apart in the source and are kept apart here.
# Experiments:
# [1] = test system: T1, MEK2; conditions: concentration: 1 μM, replicates: in singlicate; n = 1
# T1 construct: gene MAP2K2
# [2] = test system: T2, MEK3; conditions: concentration: 1 μM, replicates: in singlicate; n = 1
# T2 construct: gene MAP2K3
# [3] = test system: T3, MEK4; conditions: n = 1
# T3 construct: gene MAP2K4
# [4] = test system: T4, MEK5; conditions: n = 1
# T4 construct: gene MAP2K5
# [5] = test system: T5, MEK6; conditions: concentration: 1 μM, replicates: in singlicate; n = 1
# T5 construct: gene MAP2K6
# [6] = test system: MELK; conditions: n = 1
# [7] = test system: MERTK; conditions: n = 1
# [8] = test system: MET; conditions: concentration: 1 μM, replicates: in singlicate; n = 1
# [9] = test system: T6, MINK; conditions: concentration: 1 μM, replicates: in singlicate; n = 1
# T6 construct: gene MINK1
# [10] = test system: MKK7; conditions: concentration: 1 μM, replicates: in singlicate; n = 1
# [11] = concentration: 1 μM, replicates: in singlicate
# [12] = concentration: 1 μM,replicates: in singlicate, 1 µM
# 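Also: KINOMEscan kinase panel screen.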
SMILES,%Inh [1] [%],%Inh [2] [%],"%Inh [3, 11] [%]","%Inh [4, 11] [%]",%Inh [5] [%],"%Inh [6, 11] [%]","%Inh [7, 11] [%]",%Inh [8] [%],%Inh [9] [%],%Inh [10] [%],"%Inh [3, 12]","%Inh [4, 12]","%Inh [6, 12]","%Inh [7, 12]"
COc1ccc(CNC(=O)NC2CCN(c3ccnc(Nc4cc(OC)c(OC)c(OC)c4)n3)C2)cc1 (stereo not drawn) [GSK1379748],0,0,6,98.4,0,0,36,9,0,0,,,,
Cl.O=C(Nc1cccc(-c2nn3ncccc3c2-c2ccnc(Nc3cccnc3)n2)c1)c1c(F)cccc1F [GSK312879],9,10,40,88,0,3,12,0,0,20,,,,
COc1cc2nccc(Nc3ccc(NC(=O)c4ccc(C)cc4)c(O)c3)c2cc1OC.Cl [GW440132],0,0,19,99.9,0,0,5,0,0,0,,,,
Cc1cc(N2Cc3ccccc3C2)nc(Nc2ccc(S(=O)(=O)N3CCOCC3)cc2)n1.Cl [GSK1669917],0,0,0,9,0,0,9,0,20,0,,,,
CN(C)CCN(C)C(=O)c1cc(-c2ccncc2)c(-c2ccc(Cl)c(O)c2)o1.Cl.Cl [SB-710397],0,0,0,48,0,9,24,0,46,14,,,,
Cn1ccc2ncnc(Oc3cccc(C(=O)Nc4ccccc4)c3)c21,23,19,30,14,0,9,0,8,12,21,,,,
Cc1cccc(-c2nc(C)cc(Nc3ccncc3)n2)n1 [GSK257997],0,0,32,8,0,0,18,0,6,0,,,,
COC(=O)c1c(-c2ccccc2)c2cc(OC)ccc2c(=O)n1Cc1ccccc1,0,0,18,10,21,0,3,0,0,7,,,,
Cc1ccc(NC(=O)Nc2cc(C(C)(C)C)nn2-c2ccccc2)cc1 [GSK1014915],0,0,12,2,0,26,15,0,0,0,,,,
COc1cccc(-c2cc(-c3c[nH]nc3-c3ccccn3)ccn2)c1 [GW680338],0,67,8,13,0,19,14,10,65,10,,,,
CC1=C(C(=O)Nc2cc3cn[nH]c3cc2F)C(c2ccc(C(F)(F)F)cc2)CC(=O)N1 (stereo not drawn) [GSK429286],0,23,15,8,0,0,13,0,0,48,,,,
COc1cc2ncn(-c3cc(OCC4CCCO4)c(C(N)=O)s3)c2cc1OC (stereo not drawn) [GSK204607],9,0,5,99.3,0,0,10,0,27,0,,,,
Cc1cccc(-c2nc(Nc3ccc4[nH]ncc4c3)c3ccccc3n2)n1 [GW857175],24,19,51,40,0,25,11,2,19,12,,,,
CC(C)(C)c1ccc(C(=O)Nc2cn3cc(Cl)ccc3n2)cc1,24,0,33,38,0,1,0,0,9,0,,,,
O=C(Nc1n[nH]c2nc(-c3nccs3)c(Br)cc12)C1CC1 [SB-742251],0,0,13,74,0,0,12,0,20,0,,,,
Nc1nc(-c2nccs2)c(-c2ccnc3ccccc23)s1 [GW693542],0,0,36,45,0,56,22,2,51,0,,,,
Cc1ccc(-c2cc(-c3c[nH]nc3-c3ccccn3)ccn2)cc1 [GW684088],0,0,9,17,19,25,13,0,87,14,,,,
Cl.c1ccc(-c2n[nH]cc2-c2ccnc(-c3ccc(CN4CCOCC4)cc3)c2)nc1 [GW776245],49,0,27,5,0,5,8,16,8,0,,,,

SMILES,%Inh [1] [%],%Inh [2] [%],"%Inh [3, 11] [%]","%Inh [4, 11] [%]",%Inh [5] [%],"%Inh [6, 11] [%]","%Inh [7, 11] [%]",%Inh [8] [%],%Inh [9] [%],%Inh [10] [%],"%Inh [3, 12]","%Inh [4, 12]","%Inh [6, 12]","%Inh [7, 12]"
COc1ccc(C2=C(Nc3cccc(C(=O)O)c3)C(=O)NC2=O)cc1 [SB-390765],15,15,7,40,0,11,11,0,8,8,,,,
O=C(Nc1n[nH]c2cc(-c3cccc(F)c3F)ccc12)C1CC1 [SB-733894],11,15,1,45,20,0,0,0,58,0,,,,
COc1ccc(Nc2nccc(-c3cccc(NC(=O)c4cc5cc(F)ccc5[nH]4)c3)n2)cc1 [GSK1229782],0,22,28,96.1,3,10,47,0,55,21,,,,
COc1ccccc1CNC(=O)c1cc(C(=O)c2ccccc2C)c[nH]1 [GSK364507],0,0,41,36,0,0,0,0,0,0,,,,
C[C@@H]1CCCCN1c1cc(-c2ccc3c(N)n[nH]c3c2)nc(N)n1 [GSK2258759],0,0,8,7,14,0,11,0,15,0,,,,
Cc1cccc(-c2nc(Nc3cccc(C(N)=O)c3)c3ccccc3n2)n1 [GW876019],27,14,0,20,0,24,11,19,5,0,,,,
CSc1nn2c(=O)cc(N3CCOCC3)nc2n1Cc1cccc(C(F)(F)F)c1C [GSK2363608],0,0,,,0,,,0,0,0,17% and 30%,12% and 0%,6% and 0%,0% and 18%
CCn1c(-c2cccnc2O)nc2cnccc21 [SB-736715],0,14,0,11,0,1,26,0,0,0,,,,
COc1ccccc1-c1ccc2c(NC(=O)C3CC3)n[nH]c2n1 [SB-711239],0,16,21,0,0,15,2,0,6,7,,,,
Cl.Oc1ccc(-c2nc(-c3ccccc3)[nH]c2-c2ccncc2)cc1 [SB-428218],0,0,0,17,1,2,0,0,11,0,,,,
COc1cc(Nc2nccc(N3CCC(NC(=O)Nc4cc(C)ccc4C)C3)n2)cc(OC)c1OC (stereo not drawn) [GSK1379762],0,0,7,99.8,0,5,51,42,0,0,,,,
Cn1cncc1-c1ccc2ncnc(Nc3ccc(OCc4ccccc4)cc3)c2c1 [GW320571],0,0,35,93.7,0,15,2,11,0,15,,,,
CC(C)(C)c1ccc(C(=O)Nc2cn3cc(-c4cccnc4)ccc3n2)cc1,36,13,0,95.4,32,33,26,0,52,0,,,,
CN1C(=O)C(Nc2ccc(Cl)c(C(=O)O)c2)=C(c2ccc(Cl)cc2)C1=O [SB-404290],21,3,26,0,0,4,11,0,10,0,,,,
CCCc1ccc(S(=O)(=O)NC2CCN(c3ccnc(Nc4ccc(F)cc4)n3)C2)cc1 (stereo not drawn) [GSK1379715],0,0,28,0,100,0,0,0,0,0,,,,
O=C(Nc1ccc2c(c1)OCO2)NC1CCN(c2ccnc(Nc3ccc(F)cc3)n2)C1 (stereo not drawn) [GSK1379724],0,0,28,17,0,0,0,0,0,0,,,,
Cn1ccc2ncnc(Oc3ccc(Nc4nc5ccccc5[nH]4)cc3)c21,0,0,0,11,0,0,8,0,0,0,,,,
Cc1c(O)cccc1Nc1ccnc2ccc(C(F)(F)F)cc12.Cl [GW466413],0,0,19,35,0,11,0,0,2,0,,,,
